The source made the active and inactive calls. The calls were made as follows: active = hit-call score of the fitted dose curve at least 0.9, where 1 is the maximum; inactive = score below 0.9.

The source of these data is PubChem BioAssay (EPA / NIEHS).

The nature of experiment [1]: ATG_CRE_CIS: Attagene CIS-FACTORIAL HepG2 Assay for human cAMP Responsive Element (CRE) binding protein 3 (AID 2282926). Conditions: HepG2 CRE cis-reporter, Attagene multiplexed mRNA; actives raise or lower the signal. The essentials:
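Assay format: transient reporter transfection of HepG2, 24 h treatment, total RNA isolation with DNase I step. Reporter abundance read by fluorescence after PCR and capillary separation; DMSO-normalised gain or loss fitting.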

For experiment [2], the target named is CCAAT/enhancer-binding protein beta (Homo sapiens) (UniProt P17676). Nature of the experiment: ATG_C_EBP_CIS: Attagene CIS-FACTORIAL HepG2 Assay for human CCAAT/Enhancer Binding Protein (C/EBP) beta (AID 2282927). Conditions: HepG2 Attagene cis-factorial transcription factor reporter; actives raise or lower the signal. Put shortly:
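Transiently transfected HepG2 (MRTU library, endogenous TF-driven promoters); 24 h dosing; total RNA → oligo(dT) RT → PCR → 6-FAM primer extension → HpaI digest → CE; fit bidirectionally vs DMSO.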

Experiment [3] is described as follows: ATG_CMV_CIS: Attagene CIS-FACTORIAL HepG2 Assay for human CMV (Internal Marker) (AID 2282928).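 Also: endpoint acts as a background internal control marker rather than a target.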 Conditions: HepG2 CMV promoter reporter, transcription factor profiling; actives raise or lower the signal. The essentials:
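Readout: fluorescent reporter cDNA fragments separated by capillary electrophoresis after RT-PCR and HpaI cut. Cells: HepG2 carrying transfected cis-promoter reporter constructs, dosed 24 h. Endpoint serves as background internal-marker control, fit bidirectionally versus DMSO.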

Experiment [4] in a line: ATG_DR4_LXR_CIS: Attagene CIS-FACTORIAL HepG2 Assay for human Liver X Receptor (LXR), DR4 submotif (AID 2282929). Particulars: HepG2 Attagene DR4 cis-reporter, mRNA transcription; actives raise or lower the signal. The essentials: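 Fluorescence intensity of labelled reporter cDNA fragments, separated by capillary electrophoresis, gives the signal. HepG2 cells bearing cis-regulated reporter constructs were treated 24 h; activity fitted bidirectionally relative to DMSO negative control.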

The target of experiment [5] is Aryl hydrocarbon receptor (Homo sapiens) (UniProt P35869). Nature of the experiment: ATG_Ahr_CIS: Attagene CIS-FACTORIAL HepG2 Assay for human Aryl Hydrocarbon Receptor (Ahr) (AID 2282930). Conditions: HepG2 AhR cis-factorial reporter transcription; actives raise or lower the signal. The essentials:
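Read-out: reporter mRNA quantified by RT-PCR with fluorescent primer extension and capillary electrophoresis. Human HepG2 liver cells carried transfected cis-promoter reporter units and were exposed to chemical for 24 h; gain or loss fitted relative to DMSO.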

Experiment [6] is described as follows: ATG_AP_1_CIS: Attagene CIS-FACTORIAL HepG2 Assay for human Activator Protein 1 (AP-1) (AID 2282931). Conditions: HepG2 Attagene cis-factorial AP-1 reporter mRNA; actives raise or lower the signal. The essentials:
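Multiplexed HepG2 reporter assay, 24 h dosing. mRNA induction detected by RT-PCR plus capillary electrophoresis. Activity fitted in both directions against DMSO.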

The nature of experiment [7]: ATG_AP_2_CIS: Attagene CIS-FACTORIAL HepG2 Assay for human Activator Protein 2 (AP-2) (AID 2282932). Particulars: HepG2 AP-2 cis-reporter, Attagene transcription factor profiling; actives raise or lower the signal. The essentials:
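Read-out: fluorescent reporter mRNA via RT-PCR and capillary electrophoresis, 24 h post-dose in transiently transfected HepG2. Endogenous factors drive cis-promoter reporters; gain or loss of signal fitted bidirectionally against DMSO.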

A short description of experiment [8]: ATG_BRE_CIS: Attagene CIS-FACTORIAL HepG2 Assay for human Bone Morphogenetic Protein (BMP) Response Element (BRE) (AID 2282933). Conditions: HepG2 BMP response element reporter, Attagene transcription factor profiling; actives raise or lower the signal. Put shortly: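 Transient MRTU transfection of human HepG2 liver cells; 24 h compound treatment; total RNA isolated, reverse-transcribed, PCR-amplified, 6-FAM labelled, HpaI-cut, capillary electrophoresis. DMSO = negative control/baseline, bidirectional fit.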

Experiment [9] has as its target Retinoic acid receptor alpha (Homo sapiens) (UniProt P10276). Nature of the experiment: ATG_DR5_RAR_CIS: Attagene CIS-FACTORIAL HepG2 Assay for human Retinoic Acid Receptor Alpha (RARE), DR5 submotif (AID 2282934).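 As to AC50: reporter responds to endogenous RAR alpha beta and gamma in HepG2 not RARA alone.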 Particulars: HepG2 Attagene cis-factorial RARE DR5 reporter, mRNA; actives raise or lower the signal. The essentials:
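Read-out: DR5-driven reporter transcript measured by RT-PCR, 6-FAM primer extension, HpaI digest and capillary electrophoresis. Human HepG2 liver cells carry transiently transfected cis-element reporter constructs; dosing lasts 24 h. Gain or loss of signal fitted against DMSO baseline.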

Experiment [10] has as its target Transcription factor E2F1 (Homo sapiens) (UniProt Q01094). Nature of the experiment: ATG_E2F_CIS: Attagene CIS-FACTORIAL HepG2 Assay for human E2F Transcription Factor 1 (AID 2282935). Conditions: HepG2 Attagene cis-reporter, E2F reporter RNA transcripts; actives raise or lower the signal. Put shortly: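 Transient MRTU transfection of HepG2; 24 h compound exposure; RNA → oligo(dT) RT → PCR → FAM label → HpaI cut → CE fluorescence. Gain/loss of signal fit against DMSO.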

Chain of CCAAT/enhancer-binding protein beta (Homo sapiens) (P17676 whole entry, looked up): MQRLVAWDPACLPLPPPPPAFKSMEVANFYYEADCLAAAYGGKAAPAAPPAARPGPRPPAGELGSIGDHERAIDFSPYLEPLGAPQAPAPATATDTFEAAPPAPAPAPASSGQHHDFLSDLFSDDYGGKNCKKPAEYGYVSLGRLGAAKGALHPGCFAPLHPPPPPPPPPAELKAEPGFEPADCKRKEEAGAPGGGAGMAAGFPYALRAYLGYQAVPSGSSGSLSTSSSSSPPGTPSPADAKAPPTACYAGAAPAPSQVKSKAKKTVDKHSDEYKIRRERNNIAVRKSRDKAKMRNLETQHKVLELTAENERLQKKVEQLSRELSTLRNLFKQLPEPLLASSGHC
Chain of Aryl hydrocarbon receptor (Homo sapiens) (P35869 whole entry, looked up): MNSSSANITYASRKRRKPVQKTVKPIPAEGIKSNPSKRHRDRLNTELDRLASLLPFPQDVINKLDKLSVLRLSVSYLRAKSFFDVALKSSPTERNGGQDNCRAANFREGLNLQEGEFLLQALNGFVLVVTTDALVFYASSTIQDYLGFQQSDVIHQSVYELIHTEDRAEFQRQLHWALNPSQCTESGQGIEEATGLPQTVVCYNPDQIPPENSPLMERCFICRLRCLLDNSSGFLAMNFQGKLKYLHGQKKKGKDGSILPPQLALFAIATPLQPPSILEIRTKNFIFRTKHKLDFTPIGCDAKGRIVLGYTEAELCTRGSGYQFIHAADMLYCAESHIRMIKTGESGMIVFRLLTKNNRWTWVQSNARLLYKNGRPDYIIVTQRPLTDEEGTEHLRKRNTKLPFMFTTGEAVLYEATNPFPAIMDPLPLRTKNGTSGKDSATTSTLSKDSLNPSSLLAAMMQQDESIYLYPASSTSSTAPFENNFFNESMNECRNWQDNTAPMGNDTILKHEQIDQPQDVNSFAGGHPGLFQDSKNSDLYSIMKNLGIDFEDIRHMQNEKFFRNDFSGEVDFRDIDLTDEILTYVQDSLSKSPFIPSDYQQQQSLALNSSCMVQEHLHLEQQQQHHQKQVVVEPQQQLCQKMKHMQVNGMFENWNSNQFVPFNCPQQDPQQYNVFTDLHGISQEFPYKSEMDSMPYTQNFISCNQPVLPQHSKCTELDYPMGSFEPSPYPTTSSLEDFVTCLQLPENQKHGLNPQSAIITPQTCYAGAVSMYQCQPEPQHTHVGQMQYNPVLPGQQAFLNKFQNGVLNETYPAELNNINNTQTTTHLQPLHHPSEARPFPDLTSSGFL
Chain of Transcription factor E2F1 (Homo sapiens) (Q01094 whole entry, looked up): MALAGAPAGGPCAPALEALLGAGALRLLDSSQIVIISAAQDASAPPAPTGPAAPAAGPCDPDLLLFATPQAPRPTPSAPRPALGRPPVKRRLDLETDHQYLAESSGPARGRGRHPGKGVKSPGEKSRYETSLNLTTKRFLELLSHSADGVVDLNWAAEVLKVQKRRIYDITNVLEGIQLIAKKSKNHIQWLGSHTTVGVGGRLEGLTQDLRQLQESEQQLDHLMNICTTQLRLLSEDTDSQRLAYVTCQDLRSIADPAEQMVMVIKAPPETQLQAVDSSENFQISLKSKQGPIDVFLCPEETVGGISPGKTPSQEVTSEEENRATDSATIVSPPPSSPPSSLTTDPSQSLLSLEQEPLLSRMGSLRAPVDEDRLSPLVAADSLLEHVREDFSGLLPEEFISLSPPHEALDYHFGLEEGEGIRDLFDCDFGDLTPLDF
Chain of Retinoic acid receptor alpha (Homo sapiens) (P10276 whole entry, looked up): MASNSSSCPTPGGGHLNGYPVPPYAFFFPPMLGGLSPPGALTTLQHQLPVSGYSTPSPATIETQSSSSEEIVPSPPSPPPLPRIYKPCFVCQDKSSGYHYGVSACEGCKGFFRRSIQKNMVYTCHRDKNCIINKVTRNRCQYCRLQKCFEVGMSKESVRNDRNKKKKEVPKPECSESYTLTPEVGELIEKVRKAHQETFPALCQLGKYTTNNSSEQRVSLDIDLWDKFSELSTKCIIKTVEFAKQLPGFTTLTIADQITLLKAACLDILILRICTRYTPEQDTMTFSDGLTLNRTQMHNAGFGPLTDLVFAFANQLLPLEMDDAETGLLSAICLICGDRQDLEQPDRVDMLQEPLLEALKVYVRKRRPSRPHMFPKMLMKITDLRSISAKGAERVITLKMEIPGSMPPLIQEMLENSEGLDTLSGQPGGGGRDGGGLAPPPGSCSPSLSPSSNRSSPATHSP

`CCCCCC/C=C/C=O`: the result in [1], in experiment [2], in experiment [3], in experiment [4], in experiment [5] and in experiment [6] was inactive. Besides, the result in experiment [7], in experiment [8], in [9] and in experiment [10] was inactive.
With `NC(CO)(CO)CO`, the molecule was classed as inactive in [1], in experiment [2], in [3], in experiment [4], in [5] and in [6]. In addition, the molecule was classed as inactive in [7], in experiment [8], in experiment [9] and in experiment [10].
Regarding `O=CN1CCCCC1`, the result in experiment [1], in experiment [2], in experiment [3], in [4], in experiment [5] and in experiment [6] was inactive. Besides, the molecule was called inactive in experiment [7], in experiment [8], in experiment [9] and in experiment [10].
With `COC(=O)C1=C(C)NC(C)=C(C(=O)OCC(C)C)C1c1ccccc1[N+](=O)[O-]` (stereo not given), the result in experiment [1], in experiment [2], in [3], in experiment [4], in experiment [5] and in experiment [6] was inactive. In addition, the molecule was called inactive in [7], in [8], in experiment [9] and in [10].
By AC50 is commonly meant the concentration at which the activity in the assay is half-maximal. For the molecule `CC(C)c1ccc2c(c1)CC[C@H]1[C@](C)(CN)CCC[C@]21C`, the molecule was classed as inactive in experiment [1], in [2], in [5] and in [7]. For the same molecule, the AC50 was 5.78 µM (active) in [3]; 5.39 µM (active) in experiment [4]; 5.99 µM (active) in [6]; 5.7 µM (active) in [8]; 6.12 µM (active) in [9]; 6.03 µM (active) in [10].
Take `Nc1ccc2cc3ccccc3cc2c1`: the molecule was called inactive in [1], in [2], in experiment [3], in [4], in [5] and in experiment [6]. For the same molecule, the result in experiment [7], in experiment [8], in experiment [9] and in experiment [10] was inactive.
Consider `CC(C)(Oc1ccc(C2CC2(Cl)Cl)cc1)C(=O)O` (stereo not given), for which the result in [1], in experiment [2], in experiment [3], in [4], in experiment [5] and in experiment [6] was inactive. In addition, the call in experiment [7], in experiment [8], in experiment [9] and in [10] was inactive.
Consider `Cc1cc(C)c(C(=O)O)c(C)c1`, for which the molecule was called inactive in experiment [1], in experiment [2], in [3], in [4], in experiment [5] and in experiment [6]. The molecule was called inactive in experiment [7], in experiment [8], in experiment [9] and in experiment [10].
Consider `O=[N+]([O-])c1ccc(CO)cc1`, for which the molecule was classed as inactive in [1], in experiment [2], in [3], in experiment [4], in experiment [5] and in experiment [6]. Also, the molecule was classed as inactive in experiment [7], in experiment [8], in experiment [9] and in experiment [10].
Consider `Nc1ccc(Oc2ccc(N)c(N)c2)cc1`, for which the outcome in experiment [1], in experiment [2], in experiment [4], in experiment [5], in experiment [6] and in experiment [7] was inactive. Also, the result in experiment [8], in experiment [9] and in experiment [10] was inactive. The AC50 in [3] was 85.5 µM (active).
As to `CN(C)c1ccc(N=Nc2ccccc2C(=O)O)cc1`, the outcome in experiment [1], in [2], in experiment [5], in experiment [7], in [8] and in [9] was inactive. For the same molecule, the result in experiment [10] was inactive. Besides, the values for the half-maximal activity concentration (AC50) in experiment [3], in experiment [4] and in experiment [6] were 137 µM (active), 29.7 µM (active) and 37.7 µM (active), respectively.
Regarding `CC[C@H]1OC(=O)[C@H](C)[C@@H](O[C@H]2C[C@@](C)(OC)[C@@H](O)[C@H](C)O2)[C@H](C)[C@@H](O[C@@H]2O[C@H](C)C[C@H](N(C)C)[C@H]2O)[C@](C)(O)C[C@@H](C)C(=NOCOCCOC)[C@H](C)[C@@H](O)[C@]1(C)O`, the result in [1], in experiment [2], in [3], in [4], in experiment [5] and in [6] was inactive. Further, the call in experiment [7], in [8], in experiment [9] and in [10] was inactive.
Turning to `CCC(C)(C)C1CCCCC1OC(C)=O` (stereo not given), the molecule was called inactive in [1], in experiment [2], in experiment [4], in [5], in [7] and in experiment [8]. In addition, the call in experiment [9] and in [10] was inactive. The concentration at half-maximal activity (AC50) was 155 µM (active) in [3] and 158 µM (active) in experiment [6].
On to `Cc1ccc2oc(=O)ccc2c1`, for which the molecule was classed as inactive in [1], in experiment [2], in [3], in experiment [4], in experiment [5] and in experiment [6]. In addition, the molecule was called inactive in [7], in [8], in experiment [9] and in [10].
`CC(CC=O)c1ccccc1` (stereo not given): the molecule was classed as inactive in experiment [1], in [2], in experiment [3], in [7], in experiment [8] and in [9]. Moreover, the molecule was classed as inactive in [10]. The results for the AC50 in [4], in [5] and in [6] were 71.7 µM (active), 123 µM (active) and 131 µM (active), respectively.
Consider `CCCCCCCCC(=O)OCC`, for which the call in [1], in [2], in experiment [3], in experiment [4], in experiment [5] and in experiment [6] was inactive. Further, the result in [7], in experiment [8], in experiment [9] and in experiment [10] was inactive.
On to `CO[Si](CCC1CCC2OC2C1)(OC)OC` (stereo not given), for which the outcome in experiment [1], in experiment [2], in experiment [3], in experiment [4], in experiment [5] and in experiment [6] was inactive. Besides, the call in experiment [7], in experiment [8], in experiment [9] and in [10] was inactive.
Take `O=C1Nc2ccccc2C1(c1ccc(O)cc1)c1ccc(O)cc1`: the AC50 in [1] was 23.9 µM (active); in [3], 136 µM (active); in [4], 36.7 µM (active); in [5] it was 166 µM (active); in [6] it was 162 µM (active); in experiment [7], 44.8 µM (active). Moreover, the result in experiment [2], in [8], in experiment [9] and in experiment [10] was inactive.
Take `C=CC(=O)OCCC(=O)O`: the molecule was called inactive in experiment [1], in experiment [2], in experiment [3], in experiment [4], in [5] and in [6]. Further, the result in experiment [7], in experiment [8], in experiment [9] and in experiment [10] was inactive.
